Measurements published in PubChem BioAssay AID449764 (Southern Research Specialized Biocontainment Screening …, 2010).
In all, about 2,300 compounds went through this assay and about 1,700 (74%) were called active. How the calls were made is not given here. So high a share suggests a set chosen from earlier hits. This is one part of the list. Potency and affinity values are given separately.

Experiment: Mycobacterium tuberculosis H37Rv growth inhibition, no glycerol, confirmatory dose response (AID 449764);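 further: growth read after 7 days of incubation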
Conditions: series mostly up to 100 µM; inhibition: at the top concentration

Row | Compound | inhibition
1 | N#CC1=C(N)NC(SCC(=O)c2ccccc2)=C(C#N)C12CCCC2 | -2.36% (inactive)
2 | CCOc1ccc2nc(/N=C/c3nc(-c4ccccc4)oc3O)sc2c1 | 0.07% (inactive)
3 | COc1ccccc1/C=N/NC(=O)NC12CC3CC(CC(C3)C1)C2 | 1.84% (inactive)
4 | Nc1ccc(OCc2ccco2)cc1 | -7.58% (inactive)
5 | Nc1cnc(-c2ccccc2)nc1Cl | -1.81% (inactive)
6 | Cc1ccc(-c2ccc(/C=N/c3ncn[nH]3)o2)cc1Cl | 2.85% (inactive)
7 | COc1ccc(-c2nc(C#N)c(N3CCc4ccccc4C3)o2)cc1OC | 4.49% (inactive)
8 | COc1ccc(NC(=O)C(=O)NCC(c2ccco2)N2CCc3ccccc3C2)cc1 (stereo not drawn) | -1.43% (inactive)
9 | C=CCOc1ccc(/C=N/O)cc1Cl | -31.2% (inactive)
10 | Cc1ccccc1C1C(C#N)=C2N=C(N)c3c(sc4c3CCCCC4)N2C2=C1C(=O)CC(C)(C)C2 (stereo not drawn) | 0.66% (inactive)
11 | C[C@]12CCC(=O)C[C@@H]1CC[C@@H]1[C@@H]2CC[C@]2(C)C=CC[C@@H]12 | 0.91% (inactive)
12 | Cn1c(=S)c2[nH]c(SCCN3CCCC3)nc2n(C)c1=O | 9.66% (inactive)
13 | CCOC(=O)c1ccc(N=C(CC)c2c(O)n(C)c(=O)n(C)c2=O)cc1 | 8.56% (inactive)
14 | CCCN(CC1CC1)C(=O)COC(=O)c1ccc2c(c1)C(=O)N(c1ccc(OCC)cc1)C2=O | 19.1% (inactive)
15 | CN(C(=O)COC(=O)/C=C/c1ccc(Cl)c(Cl)c1)c1c(N)n(Cc2ccccc2)c(=O)[nH]c1=O | -3.74% (inactive)
16 | C=CCOc1ccc(/C=C/C(=O)OCC(=O)NCC2CCCO2)cc1 (stereo not drawn) | 1.65% (inactive)
17 | CC(C)c1ccc(-c2nn(-c3ccccc3)cc2C(=O)NCC2CCCO2)cc1 (stereo not drawn) | 0.34% (inactive)
18 | O=S(=O)(c1ccc(Cl)cc1)N1CCC(n2cnc3cc(C(F)(F)F)ccc32)CC1 | -5.67% (inactive)
19 | O=C1NC(=Nc2ccccc2)S/C1=C\C=C\c1ccco1 | -1.01% (inactive)
20 | CCCC(O)(CCC)C(=O)NNc1ccc(C)cc1 | 0.93% (inactive)
21 | CC(=O)N1C(Nc2ccc(Cl)cc2)CCN1c1ccccc1 (stereo not drawn) | 1.97% (inactive)
22 | CCOc1ccc(N=CNc2ccc(OCC)cc2)cc1 | 4.25% (inactive)

Row | Compound | inhibition
23 | Cc1ccc(C(=O)Nc2ccc3c4c(cccc24)CC3)cc1[N+](=O)[O-] | -1.35% (inactive)
24 | CCn1c(SCC(=O)Nc2nc3ccc(C)cc3s2)nc2c(c1=O)SC(C)C2 (stereo not drawn) | 5.17% (inactive)
25 | Cc1cc(NC(=O)CCN2C(=O)C3C4C=CC(C4)C3C2=O)ccc1Br (stereo not drawn) | -2.08% (inactive)
26 | Cc1ccc(-c2ccc(=O)n(CC(=O)N3CCN(c4cc(Cl)ccc4C)CC3)n2)cc1 | 7.68% (inactive)
27 | CCOC(=O)c1ccc(N=Cc2c(O)c3ccccc3oc2=O)cc1 | 0.57% (inactive)
28 | O=C(CCC1CCCC1)c1c(O)c2ccccc2oc1=O | 0.56% (inactive)
29 | CCCCCCCCCCC[C@@H](C[C@@H]1OC(=O)[C@H]1CCCCCC)OC(=O)[C@H](CC(C)C)NC=O | -2.49% (inactive)
30 | COc1cccc(/C=C/c2nc(C#N)c(NCC(C)C)o2)c1 | 5.57% (inactive)
31 | O=C(O)Cc1c[nH]c2ccc(O)cc12 | 5.07% (inactive)
32 | O=C1C(c2ccccc2)=[N+]([O-])c2ccccc21 | 13.8% (inactive)
33 | O=C1C(=O)c2ccccc2C(O)=C1C1CCC(c2ccc(Cl)cc2)CC1 (stereo not drawn) | 3.58% (inactive)
34 | COc1ccc(N=C/C=C2/C=C(c3ccccc3)OC(C)(C)O2)cc1 | -15.1% (inactive)
35 | CCCCOC(=O)c1ccc(O)cc1 | 2.54% (inactive)
36 | CCOc1ccc(/C=C/C2=Cc3c(sc(NC(=O)CSc4n[nH]c(N)n4)c3C#N)C(C)(C)C2)cc1 | 4.45% (inactive)
37 | Cc1ccc(C(=O)COC(=O)C2CC(=O)N(c3nc(-c4ccccc4)cs3)C2)cc1C (stereo not drawn) | 4.55% (inactive)
38 | Cc1cc(C)n2[nH]c(=O)c(N=Nc3cccc(C(F)(F)F)c3)c2n1 | 13.8% (inactive)
39 | Cc1[nH]n(-c2ccccc2)c(=S)c1C=NCCCN=Cc1c(C)[nH]n(-c2ccccc2)c1=S | -3.3% (inactive)
40 | O=c1ccn(-c2ccccc2)[nH]1 | -5.26% (inactive)
41 | Cc1c(O)c(=O)n(-c2ccccc2)n1C | -11.3% (inactive)
42 | O=C(OCC(=O)C12CC3CC(CC(C3)C1)C2)c1ccc(O)cc1O | -5.85% (inactive)
43 | CC(=O)NC1C(c2nc3ccccc3s2)=C(c2ccccc2)C(=O)N1c1ccc(C)cc1 (stereo not drawn) | -15.8% (inactive)
44 | CCc1ccc(N=CC23c4ccccc4C(c4ccccc42)C2C(=O)N(c4ccc(OC)cc4)C(=O)C23)cc1 (stereo not drawn) | -0.01% (inactive)

Row | Compound | inhibition
45 | COc1ccc(NCc2n[nH]nc2-c2ccccc2)cc1Cl | -3.72% (inactive)
46 | C=CCSc1n[nH]c(-c2ccc(OCCCC)cc2)n1 | 10.5% (inactive)
47 | O=C(O)C1CC=CCC1C(=O)NNc1ccccc1 (stereo not drawn) | -1.55% (inactive)
48 | CCOP(=O)(OCC)/C(=C/N1CCCCC1)NC(=O)c1ccccc1 | 0.96% (inactive)
49 | CCOc1cc(C(=O)OCc2ccc(C(=O)OC)o2)cc(Br)c1OC | 0.05% (inactive)
50 | Cc1nc2cc(C(F)(F)F)ccc2n1C1CCN(Cc2nnnn2Cc2ccc3c(c2)OCO3)CC1 | 1.25% (inactive)
51 | Cc1ccc(NC2Sc3ccccc3NC2=O)cc1Cl (stereo not drawn) | -0.25% (inactive)
52 | Cc1nc2sccn2c1-c1nc(-c2cc3ccccc3o2)cs1 | 10.1% (inactive)
53 | Cc1ccc(-c2nnc(NCc3nc4ccccc4[nH]3)c3ccccc23)cc1S(=O)(=O)N1CCCCC1 | 5.89% (inactive)
54 | Cn1ccnc1C(O)c1cc(C(C)(C)C)c(O)c(C(C)(C)C)c1 (stereo not drawn) | -3.4% (inactive)
55 | COc1ccc(NC(=O)c2oc3ccc(S(=O)(=O)N4CCOCC4)cc3c2C)cc1 | 10% (inactive)
56 | O=C(N/N=C/c1c(F)c(F)c(F)c(F)c1F)c1cccc(S(=O)(=O)N2CCOCC2)c1 | -10.6% (inactive)
57 | CC(C)(C)c1ccc(C2C3=C(CCCC3=O)NC3=C2C(=O)c2ccccc23)cc1 (stereo not drawn) | 8.47% (inactive)
58 | CC(C(=O)NC(=O)NC1CCCCC1)N(C)CC(=O)Nc1ccc(F)c(F)c1F (stereo not drawn) | 10.7% (inactive)
59 | Cc1ccccc1C(=O)Nc1ccc(-c2nc3ccc(C(=O)c4ccccc4)cc3[nH]2)cc1 | -1.44% (inactive)
60 | ClC1=C(Cl)C(Cl)=C(Cl)C1=C/C=C/c1ccccc1 | 5.26% (inactive)
61 | CC(C)c1ccc2[nH]c(O)c(N=NC(=O)c3ccc(CSc4nncn4C)cc3)c2c1 | -6.98% (inactive)
62 | CCOc1ccc(NC(=O)CSc2cn[nH]n2)cc1 | 2.67% (inactive)
63 | COC(=O)c1ccc(CSc2nc3cc(Cl)ccc3o2)cc1 | -0.73% (inactive)
64 | CCOC(=O)c1ccc(N=C2SC(C(=O)Nc3ccc(C(=O)O)cc3)CC(=O)N2Cc2cccs2)cc1 (stereo not drawn) | 5.41% (inactive)
65 | CCC(C)Nc1nc2c(C)cccn2c(=O)c1C=Nc1ccc(OC)cc1 (stereo not drawn) | -9.31% (inactive)
66 | COc1ccc(NC2(c3ccc(Cl)cc3)C(=O)c3ccccc3C2=O)cc1 | -3.05% (inactive)

Row | Compound | inhibition
67 | COc1ccc(C(=O)NNc2ccccc2)cc1OC | 5.15% (inactive)
68 | CC(C)C(=O)Nc1cccc(-c2nc3ccccc3c(=O)o2)c1 | 15.6% (inactive)
69 | Cn1c(=O)c2cc(NCc3ccccc3)nnc2n(C)c1=O | -9.62% (inactive)
70 | Cc1ccc(C(=O)N2N=C(CC(C)C)CC2(O)C(F)(F)F)o1 (stereo not drawn) | -6.72% (inactive)
71 | CCOc1ccc(C2=Nc3ccc(Br)cc3C(c3ccc(N4CCOCC4)cc3)=NN2)cc1 | 7.94% (inactive)
72 | CCOc1ccc(N2CCc3c(C)nc(SC)nc32)cc1 | 11.8% (inactive)
73 | Cc1nc(Nc2ccc(Cl)c(Cl)c2)sc1C(=O)Nc1ccccc1 | 19.2% (inactive)
74 | Cc1ccc(NC(=O)c2ccc(CSc3nnc(C)s3)cc2)c(C)c1 | -1.32% (inactive)
75 | CCCCN(CC)c1nc(N)c2c(N)nc(OCC)cc2c1C#N | 0.66% (inactive)
76 | CC(C)C[C@H]1C(=O)N2CCC[C@H]2[C@]2(O)O[C@](NC(=O)C3C=C4c5cccc6[nH]c(Br)c(c56)C[C@H]4N(C)C3)(C(C)C)C(=O)N12 (stereo partly drawn) | 15% (inactive)
77 | O=C1N/C(=N\N=C\c2ccccn2)SC1Cc1cccc(SC(F)F)c1 (stereo not drawn) | -11.1% (inactive)
78 | CCc1ccc(CCOc2ccc(CC3SC(=O)NC3=O)cc2)nc1 (stereo not drawn) | -2.88% (inactive)
79 | FC(F)(F)c1ccc(N2CCOCC2)c(Nc2nc3ccccc3n3cnnc23)c1 | -1.54% (inactive)
80 | CSc1cc(-c2ccncc2)nc(-c2ccc(Cl)cc2)c1 | 16.4% (inactive)
81 | CCCCN(CCCC)c1nc(-c2ccncc2)nc2ccccc12 | -1.44% (inactive)
82 | O/N=C/c1ccc2ccccc2c1 | 1.44% (inactive)
83 | Cc1ccc2c(c1)C(c1ccc(N3CCOCC3)cc1)=NNC(c1cccs1)=N2 | 0.25% (inactive)
84 | CCc1ccc(/C=C/C(=O)c2cc(Br)ccc(=O)c2O)cc1 | -19.1% (inactive)
85 | Cc1ccccc1-n1c(O)c(C=Nc2ccc3c(c2)OCO3)c(=O)[nH]c1=O | 0.43% (inactive)
86 | C=CCc1c(C)nc2ccc(C(=O)OCC)cc2c1Cl | 10.8% (inactive)
87 | CCn1c(SCC(=O)Nc2ccc3c(c2)oc2ccccc23)nnc1-c1ccc(N)cc1 | 4.98% (inactive)
88 | O=S(=O)(c1ccc(Oc2ccc3oc4ccccc4c3c2)nc1)N1CCCC1 | -0.11% (inactive)

Row | Compound | inhibition
89 | COc1ccc(-c2cc(O)cc(O)c2)cc1 | -6.99% (inactive)
90 | CCCCOC1CC(c2ccc(OCc3ccc(OC)cc3)c(OC)c2)N(C)O1 (stereo not drawn) | 7.75% (inactive)
91 | CCCCCCOc1ccc(/C=C/C(=O)N2CCOCC2)cc1OC | 3.43% (inactive)
92 | O=[N+]([O-])/C=C/c1cn(Cc2ccccc2)c2ccccc12 | 16.7% (inactive)
93 | Oc1ccc(/C=N/n2c3ccccc3c3ccccc32)cc1 | 8.46% (inactive)
94 | Cc1ccc(Nc2nc(N)c([N+](=O)[O-])c(N3CCCC(C)C3)n2)cc1C (stereo not drawn) | 10.2% (inactive)
95 | Fc1cc(F)cc(Nc2nc(Cl)nc(NC3CCCC3)n2)c1 | -2.21% (inactive)
96 | COc1ccc(N/C(=C2\CCCC2=O)C2CCCCC2)cc1 | 8.32% (inactive)
97 | COc1ccc(NC(=O)ON=C2c3ccccc3-c3ccccc32)cc1 | 5.91% (inactive)
98 | CC(C)(C)c1ccc(-c2nc3[nH]c(=O)cc(NC(=O)c4ccco4)n3n2)cc1 | -2.11% (inactive)
99 | Cc1ccccc1C(=O)Nc1ccccc1C(=O)NCC(C)C | -7.13% (inactive)
100 | O=C1NCCC/C1=N\Nc1ccc(Br)cc1 | -6.4% (inactive)
101 | COc1ccccc1N1CCN(c2ccc(-c3ccccc3)nn2)CC1 | 2.99% (inactive)
102 | CN1CCN(/N=C/c2c3ccccc3c(Cl)c3ccccc23)CC1 | 7.76% (inactive)
103 | COc1cc(C)ccc1OCCOc1c(C)cc(Cl)cc1Cl | 14.7% (inactive)
104 | O=c1oc(-c2ccccc2[N+](=O)[O-])nc2ccccc12 | 4.79% (inactive)
105 | Cc1noc2ncnc(Sc3ccc(Cl)cc3)c12 | -1.06% (inactive)
106 | O/N=C/c1cn(-c2ccc(Cl)cc2)nn1 | -16.6% (inactive)
107 | Cc1ccc(Cl)cc1NC(=O)CN1CCN(S(=O)(=O)N2CCOCC2)CC1 | 0.89% (inactive)
108 | CN1CCN(c2ccc(C(=O)c3cn(-c4ccc(F)c(Cl)c4)nn3)cc2)CC1 | 3.46% (inactive)
